Results reported in PubChem BioAssay (NCATS).
Results filed as inconclusive are left out. The source made the active and inactive calls. The call rests on the fitted dose curve; in most records, active means well fitted curve in the direction sought with a large enough effect; inconclusive means small, poorly fitted or top-dose-only effect, or another doubt; inactive means no such curve, though single readings can be large; an effect the other way counts as inactive or inconclusive.

What follows are molecules tested on Zika virus NS2B-NS3 protease (linked construct) (assay: Primary screen NINDS Rhodamine qHTS for Zika virus inhibitors (AID 1347160; further: nearly all actives have a fitted effect of over 55% in size; on activity change, negative = inhibition: on the % scale 0 is the no-effect control and ±100 the full control effect)). Conditions: purified NS2B-NS3 protease, Rhodamine110 substrate fluorescence; series mostly up to 57.1 µM; activity change, negative = inhibition: at the top concentration.
Outline: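 Enzyme (25 nM, linked NS2B-NS3) was preincubated 15 min with compound in 10 mM Tris-HCl pH 8.0, 0.01% Tween 20. Rhodamine110 substrate (1.5 microM) was then added and fluorescence read at start and after 15 min.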
In the case of `CCN(CC)CCNC(=O)c1ccc(N)cc1`, the “activity change, negative = inhibition” value is reported as 26.3% (inactive). `COc1cc(N2CCC(N3CCN(C)CC3)CC2)ccc1Nc1ncnc(Nc2ccccc2S(=O)(=O)C(C)C)n1` was tested, and the “activity change, negative = inhibition” value was 42.6% (inactive). `CC(C)(C)NC(=O)Nc1cccc(Nc2ncc(F)c(NC(C)(C)CO)n2)c1` was tested, and the “activity change, negative = inhibition” value was 6.67% (inactive). With `CNC1CCC(N(Cc2cccc(-c3ccncc3)c2)C(=O)c2sc3c(F)ccc(F)c3c2Cl)CC1` (configuration not stated) the “activity change, negative = inhibition” value was 293% (inactive). `CNC(=O)c1ccc2cc(C3(O)CCn4cncc43)ccc2c1` (configuration not stated) was tested, and the “activity change, negative = inhibition” value was 5.02% (inactive). `COc1ccc(C2Sc3ccccc3N(CCN(C)C)C(=O)C2OC(C)=O)cc1` (configuration not stated) was tested, and the “outcome” value was “inactive [at 33.1 µM]”. `COc1ccc(C2CC(c3ccccc3)=NN2c2ccc(S(N)(=O)=O)cc2)cc1` (configuration not stated) was tested, and the “activity change, negative = inhibition” value was 5.87% (inactive). With `COc1cc2c(cc1OC)CN(CCc1ccc(NC(=O)c3cc(OC)c(OC)cc3NC(=O)c3cnc4ccccc4c3)cc1)CC2` the “activity change, negative = inhibition” value was 0.854% [at 33.1 µM] (inactive). With `O=c1cc(CN2CCOCC2)occ1OCCCCCSc1ccnc2cc(C(F)(F)F)ccc12` the “activity change, negative = inhibition” value was 28.6% (inactive). With `CCOC(=O)C1=C(N)Oc2ccc(Br)cc2C1C(C#N)C(=O)OCC` (configuration not stated) the Potency was “inactive”. In the case of `CC(=O)N(C)C1(c2ccccc2)CCN(CCC[C@]2(c3ccc(Cl)c(Cl)c3)CCCN(C(=O)c3ccccc3)C2)CC1`, the “activity change, negative = inhibition” value is reported as 88.8% (inactive). `CC(C)C(=O)Nc1ncc(-c2cc(C(F)F)nn2-c2c(Cl)cccc2Cl)s1` was tested, and the “outcome” value was “inactive”. With `COc1ccc2c(Oc3ccc(NC(=O)c4c(C)n(CC(C)(C)O)n(-c5ccccc5)c4=O)cc3F)ccnc2c1` the “outcome” value was “inactive; activator”. `COc1ccc(Cc2ccc(NC(N)=O)cc2)cc1-c1cccc(Cl)c1` was tested, and the “activity change, negative = inhibition” value was -4.87% (inactive). `CC(=O)CCCCn1c(=O)c2c(ncn2C)n(C)c1=O` was tested, and the “activity change, negative = inhibition” value was 33% (inactive). In the case of `COCCOc1nc(-c2ccc(Cl)c(Cl)c2)n(-c2ccc(NC(=O)CCl)cc2)n1`, the “activity change, negative = inhibition” value is reported as 33.9% (inactive). `CN[C@@H](C)C(=O)N[C@H]1CN(C(=O)CC(C)C)CC[C@H]2CC[C@@H](C(=O)NC(c3ccccc3)c3ccccc3)N2C1=O` was tested, and the “outcome” value was “inactive”. With `O=C(O)CCc1nc(-c2ccccc2)c(-c2ccccc2)o1` the “activity change, negative = inhibition” value was -7.72% (inactive). `CC(C)C(=O)Oc1ccc(CO)cc1[C@H](CCN(C(C)C)C(C)C)c1ccccc1` was tested, and the “activity change, negative = inhibition” value was 27.8% (inactive). With `CN1CCN(CCOc2cc(OC3CCOCC3)c3c(Nc4c(Cl)ccc5c4OCO5)ncnc3c2)CC1` the “activity change, negative = inhibition” value was -15.1% (inactive). `CC(=O)O[C@]1(C(C)=O)CC[C@H]2[C@@H]3C=C(Cl)C4=CC(=O)[C@@H]5C[C@@H]5[C@]4(C)[C@H]3CC[C@@]21C` was tested, and the “activity change, negative = inhibition” value was -1.55% (inactive). For `O=C(Nc1cccc(Br)c1)c1cccc(S(=O)(=O)N2CCCCCC2)c1`, the “activity change, negative = inhibition” value was -3.49% (inactive). `COc1ncc(-c2ccc3nccc(-c4ccnnc4)c3c2)cc1NS(=O)(=O)c1ccc(F)cc1F` was tested, and the “activity change, negative = inhibition” value was -17.8% (inactive). With `CC[C@]1(O)C[C@@H]2CN(CCc3c([nH]c4ccccc34)[C@@](C(=O)OC)(c3cc4c(cc3OC)N(C)[C@H]3[C@@](O)(C(=O)OC)[C@H](OC(C)=O)[C@]5(CC)C=CCN6CC[C@]43[C@@H]65)C2)C1` the “activity change, negative = inhibition” value was 112% (inactive). In the case of `COc1cc(Nc2ncc(F)c(Nc3ccc4c(n3)NC(=O)C(C)(C)O4)n2)cc(OC)c1OC`, the “activity change, negative = inhibition” value is reported as 68.2% (inactive). For `CN(C[C@@H]1COCCO1)S(=O)(=O)Nc1ccc2ccc3ncc(-c4cnn(C)c4)cc3c(=O)c2c1`, the “activity change, negative = inhibition” value was -4.19% (inactive). In the case of `CN(C)CCC(c1ccccc1)c1ccccn1` (configuration not stated), the “outcome” value is reported as “inactive”. With `CC(C)(C)Cn1c(N)nc2ccc(-c3[nH]c(C(C)(C)C)nc3-c3ccc(F)cc3)nc21` the “activity change, negative = inhibition” value was -15.5% (inactive). For `COc1ccccc1N1CCN(CCCNc2cc(=O)n(C)c(=O)n2C)CC1`, the “activity change, negative = inhibition” value was 14.3% (inactive). With `CO[C@H]1C=CO[C@@]2(C)Oc3c(C)c(O)c4c(O)c(c5c(c4c3C2=O)NC2(CCN(CC(C)C)CC2)N=5)=NC(=O)C(C)=CC=C[C@H](C)[C@H](O)[C@@H](C)[C@@H](O)[C@@H](C)[C@H](OC(C)=O)[C@H]1C` the “activity change, negative = inhibition” value was -5.66% (inactive). With `CS(=O)(=O)N(Cc1ccco1)CC(O)Cn1c2ccccc2c2ccccc21` (configuration not stated) the “activity change, negative = inhibition” value was 16% (inactive). For `CCCNC(=O)NS(=O)(=O)c1ccc(Cl)cc1`, the “activity change, negative = inhibition” value was 4.6% (inactive). For `COC(=O)[C@@H]1[C@H]2C[C@H]3c4[nH]c5ccccc5c4CCN3C[C@@H]2CC[C@@H]1O`, the Potency was “inactive”. For `NC(=O)c1cnc(-c2ccc(C3(N)CCC3)cc2)c(-c2ccccc2)c1`, the “outcome” value was “inactive”. `CCN1CCC[C@H]1CNC(=O)c1cc(S(N)(=O)=O)ccc1OC` was tested, and the “activity change, negative = inhibition” value was 23.9% (inactive). In the case of `C=C1C(=O)[C@@]23C(CC[C@@H]1[C@H]2O)[C@@]12CO[C@]3(O)[C@@H](O)[C@@H]1C(C)(C)CC[C@@H]2O` (some centres not stated), the “outcome” value is reported as “inactive”. With `CC(=O)Nc1ccc([C@H](C)C(=O)Nc2ncc(C(C)C)s2)cc1` the “activity change, negative = inhibition” value was 20.4% (inactive). `CC(C)[C@H](CO)Nc1nc(Nc2ccc(C(=O)O)c(Cl)c2)c2ncn(C(C)C)c2n1` was tested, and the “activity change, negative = inhibition” value was 21.1% [at 33.1 µM] (inactive). With `CCOc1ccc(Nc2nc(-c3c(C)nc4ccccn34)cs2)cc1` the “activity change, negative = inhibition” value was 21.9% (inactive).

These molecules were tested against Lysine-specific demethylase 5B (Homo sapiens) (UniProt Q9UGL1) (assay: Optimization screen for KDM5B Histone Demethylases FDH coupled qHTS against the LOPAC library (AID 1347166; further: 0% is about no effect)). Conditions: KDM5B demethylation, FDH-coupled NADH fluorescence (FDH is formaldehyde dehydrogenase); series mostly up to 57.5 µM; activity, negative = inhibition: at the top concentration.
Chain of Lysine-specific demethylase 5B (Homo sapiens) (Q9UGL1 whole entry, looked up): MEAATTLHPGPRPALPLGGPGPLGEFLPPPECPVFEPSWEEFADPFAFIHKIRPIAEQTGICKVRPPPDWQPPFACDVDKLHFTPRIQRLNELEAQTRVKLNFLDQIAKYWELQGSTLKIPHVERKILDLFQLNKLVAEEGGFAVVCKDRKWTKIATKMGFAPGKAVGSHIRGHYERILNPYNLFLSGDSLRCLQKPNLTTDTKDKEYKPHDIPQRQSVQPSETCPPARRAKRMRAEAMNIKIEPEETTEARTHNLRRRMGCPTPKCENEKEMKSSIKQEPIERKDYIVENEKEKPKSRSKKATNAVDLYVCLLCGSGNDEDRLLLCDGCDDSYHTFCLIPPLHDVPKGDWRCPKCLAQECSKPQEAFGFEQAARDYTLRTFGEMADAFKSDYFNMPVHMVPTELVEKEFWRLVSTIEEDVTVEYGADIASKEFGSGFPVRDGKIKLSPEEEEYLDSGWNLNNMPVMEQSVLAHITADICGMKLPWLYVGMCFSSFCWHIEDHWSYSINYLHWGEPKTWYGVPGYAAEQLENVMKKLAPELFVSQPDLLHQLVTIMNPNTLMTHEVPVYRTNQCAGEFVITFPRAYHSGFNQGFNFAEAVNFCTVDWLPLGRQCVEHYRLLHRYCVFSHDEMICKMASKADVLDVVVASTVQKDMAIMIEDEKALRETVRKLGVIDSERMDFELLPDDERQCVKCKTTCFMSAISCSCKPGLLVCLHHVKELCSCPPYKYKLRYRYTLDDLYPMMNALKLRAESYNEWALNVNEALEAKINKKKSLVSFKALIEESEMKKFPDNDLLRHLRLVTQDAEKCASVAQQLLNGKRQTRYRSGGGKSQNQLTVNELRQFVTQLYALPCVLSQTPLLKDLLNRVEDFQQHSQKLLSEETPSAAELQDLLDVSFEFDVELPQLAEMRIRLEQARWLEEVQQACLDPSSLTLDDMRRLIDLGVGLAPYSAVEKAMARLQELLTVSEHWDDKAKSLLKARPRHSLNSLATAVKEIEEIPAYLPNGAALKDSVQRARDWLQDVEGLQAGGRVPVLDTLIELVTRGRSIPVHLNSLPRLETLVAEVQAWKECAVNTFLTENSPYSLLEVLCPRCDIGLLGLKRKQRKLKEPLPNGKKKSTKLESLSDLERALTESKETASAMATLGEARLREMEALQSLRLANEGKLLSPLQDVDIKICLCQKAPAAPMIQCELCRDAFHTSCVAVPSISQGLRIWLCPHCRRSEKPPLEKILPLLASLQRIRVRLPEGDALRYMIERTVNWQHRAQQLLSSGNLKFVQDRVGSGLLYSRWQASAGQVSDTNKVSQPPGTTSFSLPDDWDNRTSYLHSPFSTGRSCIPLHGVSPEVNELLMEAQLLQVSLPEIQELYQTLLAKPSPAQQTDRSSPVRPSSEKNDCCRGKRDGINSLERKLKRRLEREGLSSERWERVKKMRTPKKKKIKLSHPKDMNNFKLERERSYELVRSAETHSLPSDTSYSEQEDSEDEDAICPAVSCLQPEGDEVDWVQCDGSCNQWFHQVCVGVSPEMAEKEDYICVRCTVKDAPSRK
Outline: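 KDM5BDeltaAP (200nM final) in 50mM HEPES pH 7.5, 0.01% Tween-20 was preincubated with compound for 10 min at room temperature. A substrate mix of 12.5uM H3K4Me3, 25uM a-ketoglutarate, ascorbate, Fe2+, NAD+ and formaldehyde dehydrogenase was then added. NADH fluorescence (340/450 nm) was read initially and after 30 min.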
With `CCN(CC)CCNC(=O)c1ccc(N)cc1` the “activity, negative = inhibition” value was -4.77% (inactive). With `CC(=O)CCCCn1c(=O)c2c(ncn2C)n(C)c1=O` the “activity, negative = inhibition” value was -9.02% (inactive). In the case of `CC(=O)O[C@]1(C(C)=O)CC[C@H]2[C@@H]3C=C(Cl)C4=CC(=O)[C@@H]5C[C@@H]5[C@]4(C)[C@H]3CC[C@@]21C`, the “activity, negative = inhibition” value is reported as -11.8% (inactive). In the case of `CN(C)CCC(c1ccccc1)c1ccccn1` (configuration not stated), the “activity, negative = inhibition” value is reported as -7.92% (inactive). In the case of `COc1ccccc1N1CCN(CCCNc2cc(=O)n(C)c(=O)n2C)CC1`, the “activity, negative = inhibition” value is reported as -10.3% (inactive). With `CCCNC(=O)NS(=O)(=O)c1ccc(Cl)cc1` the “activity, negative = inhibition” value was 16.9% (inactive). For `COC(=O)[C@@H]1[C@H]2C[C@H]3c4[nH]c5ccccc5c4CCN3C[C@@H]2CC[C@@H]1O`, the “activity, negative = inhibition” value was -6.24% (inactive). With `CCN1CCC[C@H]1CNC(=O)c1cc(S(N)(=O)=O)ccc1OC` the “activity, negative = inhibition” value was -1.38% (inactive).
